In PubChem BioAssay one finds composite z-score and z-score data, which are given here for 13 molecules.

For assay [1], the system named is Wnt5a (protein binding on small-molecule microarray). As to the kind of experiment: small molecules binding Wnt5a protein – biophysical, small-molecule microarray, 635/667 nm fluorescence, primary screen (AID 1142).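 Also: fluorescence read at 667 nm with signal to noise per printed feature.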 Particulars: 635 nm fluorescence, higher = more signal.
Assay [2] is described as follows: ATP-based viability of Huh7 replicon cells – cell-based, CellTiter-Glo luminescence, basal, 48 h, cytotoxicity control for HCV replication inhibitor project, primary screen (AID 1143).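 Also: Huh7 hepatoma cells carrying a hepatitis C replication reporter with no stimulus; test concentration not given here.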 To be noted: higher = more signal, called active from +8 up or from −8 down.
A short description of assay [3]: Pseudomonas biofilm growth suppression – PAO1 strain, BacTiter-Glo luminescence, LB-PBS, primary screen (AID 1144). To be noted: P. aeruginosa PAO1 biofilm, 12 h, higher = more signal.
Assay [4] is described as follows: basal CRE-LacZ reporter activity in PC12 – cell-based, unstimulated, primary screen (AID 1145). Particulars: no forskolin, luminescence, 4.5 h, higher = more signal, called active from +8 up or from −8 down.
A short description of assay [5]: forskolin-driven CRE-LacZ activity in PC12 – cell-based, CRE-LacZ reporter, forskolin-stimulated, primary screen (AID 1146).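 Also: PC12 cells with 6xCRE LacZ reporter stimulated by forskolin 10 µM; beta-galactosidase reporter signal reflecting CREB driven transcription.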 To be noted: luminescence, 4.5 h, higher = more signal, called active from +8 up or from −8 down.
In assay [6] the target is Streptavidin (Streptomyces avidinii) (UniProt P22629). As to the kind of experiment: compounds binding control protein streptavidin – biophysical, small-molecule microarray, 635/667 nm fluorescence, artefact control for SMM compound annotation, primary screen (AID 1147).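 Also: signal reflects streptavidin binding to arrayed compounds as a control protein.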 Particulars: higher = more signal.
Sequence of Streptavidin (Streptomyces avidinii) (P22629 whole entry, looked up): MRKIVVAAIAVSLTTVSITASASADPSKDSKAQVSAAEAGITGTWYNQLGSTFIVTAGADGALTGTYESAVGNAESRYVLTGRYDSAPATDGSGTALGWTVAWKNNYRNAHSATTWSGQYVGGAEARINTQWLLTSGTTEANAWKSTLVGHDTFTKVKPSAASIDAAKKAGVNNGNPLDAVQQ
Assay [7] can be described thus: probe aInhba binding on compound microarray – biochemical, small-molecule microarray, 635/667 nm fluorescence, primary screen (AID 1148).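 Also: score merges 667nm spot fluorescence with signal-to-noise for antibody binding to printed compounds.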 To be noted: higher = more signal.
For assay [8], the target named is Torsin-1A (Homo sapiens) (UniProt O14656). As to the kind of experiment: TOR1A wild-type binding on microarray – cell lysate, small-molecule microarray, lysate, 635/667 nm, primary screen (AID 1149). Particulars: COS7 hTOR1A-WT lysate, 635 nm fluorescence, higher = more signal.
Sequence of Torsin-1A (Homo sapiens) (O14656 whole entry, looked up): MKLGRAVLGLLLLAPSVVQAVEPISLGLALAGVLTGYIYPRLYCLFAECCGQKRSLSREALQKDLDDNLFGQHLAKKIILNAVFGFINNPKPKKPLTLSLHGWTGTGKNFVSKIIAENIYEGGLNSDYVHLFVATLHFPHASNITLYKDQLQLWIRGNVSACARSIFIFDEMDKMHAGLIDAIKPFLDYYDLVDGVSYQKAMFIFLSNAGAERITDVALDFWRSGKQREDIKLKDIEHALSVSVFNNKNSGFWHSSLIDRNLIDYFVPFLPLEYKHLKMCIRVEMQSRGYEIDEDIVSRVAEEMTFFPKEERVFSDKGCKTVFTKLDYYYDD
Assay [9] shares this target. As to the kind of experiment: torsin A mutant lysate binding on microarrays – cell lysate, small-molecule microarray, COS7 lysate, 635/667 nm fluorescence, primary screen (AID 1150).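 Also: score pools 667 nm emission and signal to noise measuring lysate protein binding.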 Particulars: COS7 hTOR1A mutant lysate, 635 nm fluorescence, higher = more signal.
Assay [10] deals with Sonic hedgehog protein (Shh). Kind of assay: Sonic hedgehog microarray binding compounds – biochemical, small-molecule microarray, 635/667 nm fluorescence, primary screen (AID 1151).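 Also: Shh protein binding to compounds spotted on small-molecule microarray slides; score combines spot fluorescence intensity with signal-to-noise across triplicate slides.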 To be noted: 635 nm fluorescence, higher = more signal.

The source made the active and inactive calls. Unless noted, no rule for the calls is given here.

For `O=C1O[C@@H](c2ccccc2)[C@@H](c2ccccc2)N2[C@@H](c3ccc(O)cc3)[C@]3(C(=O)Nc4ccc(C#CC5=CCCCC5)cc43)[C@@H](C(=O)NC[C@H](O)c3ccccc3)[C@H]12`, the composite z-score in assay [1] stood at 0.361; in assay [6], 0.212; in assay [7], 0.0833; with Torsin-1A (Homo sapiens) [8], 0.675; with Torsin-1A (Homo sapiens) [9], 0.677; in assay [10], 1.48. In addition, the z-score in [2] was -3.48 (inactive); in assay [3], -1.16 (inactive); in assay [4], -0.0246 (inactive); in assay [5], -0.199 (inactive).
For the molecule `COC(=O)[C@@]1(Cc2ccc(OC)cc2)[C@H]2c3cc(C(=O)N4CCCC4)n(Cc4c(-c5ccccc5)noc4C)c3C[C@H]2CN1C(=O)c1ccccc1`, the composite z-score in assay [1] was 1.01; in assay [6], 0.945; in [7], 0.659; with Torsin-1A (Homo sapiens) [8] it was 1.27; with Torsin-1A (Homo sapiens) [9], 0.776; in assay [10] it was -0.314. Also, the z-score was -3.29 (inactive) in assay [2], -0.452 (inactive) in [3], -0.185 (inactive) in assay [4] and -0.531 (inactive) in [5].
As to `CC(C)[Si](C#C[Si](C(C)C)(C(C)C)C(C)C)(O[C@H](C)c1cn([C@H](CO)Cc2ccccc2)nn1)C(C)C`, the composite z-score in assay [1] was -0.0305; in [6] it was 0.291; in [7], -0.234; in the assay with Torsin-1A (Homo sapiens) [8], 0.238; with Torsin-1A (Homo sapiens) [9] it was 0.144; in [10], 0.341. For the same molecule, the z-score in assay [2] was -0.43 (inactive); in [3], -1.52 (inactive); in assay [4], -0.463 (inactive); in assay [5] it was -0.531 (inactive).
Take `Cc1ccc(S[C@]2(C(=O)NCCCN(C)C)CC(=O)N(C3CCCCC3)[C@@H]2c2ccc(CO)cc2)cc1`: the composite z-score in assay [1] is -0.178; in assay [6] it was -0.677; in assay [7], -0.0375; with Torsin-1A (Homo sapiens) [8], -1.74; in the assay with Torsin-1A (Homo sapiens) [9] it was -1.11; in assay [10], -0.728. The z-score in assay [2] is -1.19 (inactive); in assay [3], -0.903 (inactive); in assay [4], 0.0279 (inactive); in [5] it was 1.46 (inactive).
For the molecule `CCOC(=O)c1ccc(NC(=O)O[C@H]2[C@H](OC(=O)Nc3ccc4c(c3)OCO4)[C@@H](OC(=O)Nc3ccc4c(c3)OCO4)[C@@H](OC)O[C@@H]2CO)cc1`, the composite z-score is 0.332 in [1]; 0.398 in [6]; 0.38 in assay [7]; 0.164 in the assay with Torsin-1A (Homo sapiens) [8]; 0.676 with Torsin-1A (Homo sapiens) [9]; 1.73 in assay [10]. The z-score in assay [2] is -1.23 (inactive); in assay [3] it was 0.164 (inactive); in assay [4], 0.148 (inactive); in [5], -0.557 (inactive).
Turning to `C[C@@H]1ON(c2ccc(C(=O)OC(C)(C)C)cc2)[C@H](c2ccc(O)cc2)[C@H]1C(=O)N1C(=O)OC[C@H]1Cc1ccccc1`, the composite z-score in assay [1] is 0.218; in [6], 0.922; in assay [7] it was -0.0552; in the assay with Torsin-1A (Homo sapiens) [8], 0.438; in the assay with Torsin-1A (Homo sapiens) [9] it was 0.616; in assay [10], 0.596. Further, the z-score is -2.96 (inactive) in assay [2], 0.133 (inactive) in assay [3], 1.22 (inactive) in assay [4] and 0.419 (inactive) in assay [5].
On to `C=CC[C@]1(C(=O)O)COC(c2ccc(OCCCO)cc2)=N1`, for which the composite z-score in [1] was -0.0405; in assay [6] it was -0.447; in assay [7], -0.103; in the assay with Torsin-1A (Homo sapiens) [8] it was -0.0985; with Torsin-1A (Homo sapiens) [9], 0.338; in [10], 0.0518. The z-score in assay [2] is 0.543 (inactive); in [3] it was -0.852 (inactive); in [4] it was 1.46 (inactive); in [5], 0.123 (inactive).
With `C[C@]1(C(=O)NC2CC2)c2ccccc2C(=O)N(Cc2ccccc2)[C@H]1c1ccc(CO)cc1`, the composite z-score is -0.228 in assay [1]; -0.854 in assay [6]; 0.0028 in assay [7]; 0.249 in the assay with Torsin-1A (Homo sapiens) [8]; -0.489 with Torsin-1A (Homo sapiens) [9]; -1.3 in [10]. Further, the z-score in assay [2] is -4.5 (inactive); in assay [3], -0.483 (inactive); in [4] it was 0.0279 (inactive); in assay [5], -0.957 (inactive).
As for `COc1ccccc1CN1C(=O)c2ccccc2[C@](Cc2ccccc2I)(C(=O)NCC(F)(F)F)[C@@H]1c1ccc(CO)cc1`, the composite z-score in assay [1] is 0.431; in [6], 1.14; in [7] it was 0.189; in the assay with Torsin-1A (Homo sapiens) [8] it was 1.36; with Torsin-1A (Homo sapiens) [9], -0.103; in assay [10], 0.251. Further, the z-score in [2] was -2.75 (inactive); in assay [3] it was -0.243 (inactive); in assay [4], -0.735 (inactive); in [5], 6.82 (inactive).
Take `CN1C(=O)C2C=CC(C(O)C#Cc3ccccc3)N(Nc3ccccc3)C2C1=O` (stereo not given): the composite z-score amounted to 0.399 in [1]; 1.38 in [6]; 0.153 in assay [7]; 0.663 with Torsin-1A (Homo sapiens) [8]; 0.889 with Torsin-1A (Homo sapiens) [9]; 0.592 in assay [10]. In addition, the z-score is 0.254 (inactive) in assay [2], -0.141 (inactive) in assay [3], -0.515 (inactive) in assay [4] and 0.526 (inactive) in [5].
On to `CCOC(=O)C1=CC[C@@H](c2cccc(Cl)c2)N(S(=O)(=O)c2ccc(C)cc2)C1`, for which the composite z-score in assay [1] is -0.159; in assay [6], 0.449; in [7], 0.0173; with Torsin-1A (Homo sapiens) [8] it was 0.176; in the assay with Torsin-1A (Homo sapiens) [9], 0.193; in assay [10], -0.327. For the same molecule, the z-score in [2] was -5.08 (inactive); in [3], -0.06 (inactive); in assay [4] it was -0.574 (inactive); in [5], 0.132 (inactive).
With `COc1ccc(CN(C2=CC[C@@]3(C(N)=O)C(=O)C(Cl)=C(Cl)C(=O)[C@@]3(C#N)C2)S(=O)(=O)c2ccc(Br)cc2)cc1`, the composite z-score in assay [1] is -0.0312; in assay [6], 0.62; in assay [7] it was -0.0006; in the assay with Torsin-1A (Homo sapiens) [8], 0.385; with Torsin-1A (Homo sapiens) [9] it was 0.448; in [10], -0.245. The z-score in assay [2] was -3.6 (inactive); in assay [3], -0.897 (inactive); in [4] it was 33.6 (active); in assay [5] it was 119 (active).
With `COC(=O)c1c(CC[C@@H](CO)NC(=O)N2CCC[C@H]2Cn2cc(Cc3ccccc3)nn2)oc(C(C)=O)c1C(=O)OC`, the composite z-score in assay [1] is -0.0725; in assay [6], -0.114; in assay [7] it was -0.0736; in the assay with Torsin-1A (Homo sapiens) [8] it was -0.0521; with Torsin-1A (Homo sapiens) [9], 0.398; in [10], 1.84. For the same molecule, the z-score was -0.393 (inactive) in assay [2], 0.726 (inactive) in [3], -0.244 (inactive) in assay [4] and -0.152 (inactive) in assay [5].
